High-throughput results: PubChem BioAssay, several laboratories
The entries come from a sample that favours hits as a whole.
GIRK2 act = GIRK2 channel activators by thallium flux. 34,000 tested, under 10 active. activation (% efficacy), % for hits at 37.5 µM. P48051. HEK293 GIRK2/NPY4 cells, thallium flux fluorescence;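 active = primary screen hit, no activity in plain HEK293 cells, and in GIRK2-only cells above 5% efficacy rising with concentration; inactive = the rest, including fluorescent compounds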;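 also: efficacy is normalized control-subtracted fluorescence 15 s after thallium addition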
Target sequence (P48051 whole entry, looked up): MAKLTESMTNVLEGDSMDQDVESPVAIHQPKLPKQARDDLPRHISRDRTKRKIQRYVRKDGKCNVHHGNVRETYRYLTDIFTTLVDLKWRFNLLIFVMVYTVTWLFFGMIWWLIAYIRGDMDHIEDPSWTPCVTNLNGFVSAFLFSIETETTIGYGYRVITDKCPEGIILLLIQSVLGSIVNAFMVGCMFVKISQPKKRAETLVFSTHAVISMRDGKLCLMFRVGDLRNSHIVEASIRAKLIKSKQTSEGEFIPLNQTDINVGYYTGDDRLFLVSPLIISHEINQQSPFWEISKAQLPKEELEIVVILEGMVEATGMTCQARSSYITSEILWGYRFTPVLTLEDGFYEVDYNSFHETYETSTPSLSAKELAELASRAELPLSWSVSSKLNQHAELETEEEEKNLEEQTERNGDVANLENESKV
GluA2 TARP mod = GluA2-stargazin AMPA receptor complex modulation; O88602+P19491; HEK293 GluA2+stargazin, membrane potential dye (FDSS), glutamate EC50; hits were called plate by plate, in both directions; calls only at 30 µM; actives 3.5% (n = 40,000); AID 1259245;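 active = any of four per-well response measures lying three or more SD from its plate-wide compound average, in either direction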
* hit, by the source's call; i = inactive; / = not tested or not shown; + = active, no number.

SMILES	GIRK2 act	GluA2 TARP mod
COc1nn(C)cc1-c1nnc(SCC(=O)NC2CCCCC2)n1C	i	i
COc1ccc(S(=O)(=O)N2CCCCC2CC(=O)NCCc2ccc(Cl)cc2)cc1 (centres undefined)	/	i
O=C(Cc1cccs1)N1CCN(c2cc(N3CCCC3)ncn2)CC1	i	+
COc1cc(C(=O)NCC(c2ccc(F)cc2)N(C)C)cc(OC)c1OC (centres undefined)	/	i
Cc1cc(Br)c2nc(-c3ccncc3)oc(=O)c2c1	i	+
COc1ccc(F)cc1S(=O)(=O)Nc1ccc(-c2ccc(=O)n(C)n2)cc1	i	i
Cn1c(=O)c2c(nc(NCCN3CCOCC3)n2CC(O)COc2ccccc2)n(C)c1=O (centres undefined)	/	i
Cn1c(-c2ccccn2)nn(CCNC(=O)C2(c3ccc(Cl)cc3)CCCC2)c1=O	i	+
COCCn1c(SCc2ccc(C(F)(F)F)cc2)nnc1-c1cn(C)nc1OC	i	+
O=S(=O)(NCC1COC2(CCCCC2)O1)c1cc(F)ccc1F (centres undefined)	i	+
COc1cc(COCC2CCN(CC(=O)Nc3cccc(C)c3C)CC2)cc(OC)c1	i	i
Cc1ccc(S(=O)(=O)NCc2ccccc2)c(C)c1N(C)S(=O)(=O)c1ccccc1	/	i
CCN(CC)c1ccc(NC(=O)c2csc3c2CCCC3)cc1	/	i
O=C(c1cc2ccccc2oc1=O)N1CCOC(c2ccccc2)C1 (centres undefined)	i	/
CS(=O)(=O)N1CCCc2ccc(NC(=O)C(=O)NCCN3CCOCC3)cc21	i	i
Cc1ccc(-n2nc3c(c2-n2cccc2)CN(C(=O)c2cnccn2)C3)cc1C	100%*	i
O=C(Nc1ccc(OC(F)(F)F)cc1)c1ccc(S(=O)(=O)NC2CC2)o1	i	i
CCOC(=O)c1csc(NC(=O)NCc2cccs2)n1	i	i
COCCn1c(=O)c2c(nc3n2CC(C)CN3c2ccccc2)n(C)c1=O (centres undefined)	/	i
CCOC(=O)c1c(NC(=O)c2ccnn2C)sc2c1CCCC2	i	/
O=C(Cc1c[nH]c2ccccc12)N1CCN(c2cc(-c3cccnc3)[nH]n2)CC1	i	/
Cc1ccccc1-n1c(-c2ccccc2)cn2c3c(=O)n(CC(N)=O)c(=O)n(C)c3nc12	/	i
O=C(Nc1cccnc1)C1CCN(c2ccc(-c3ccc(Cl)cc3)nn2)CC1	i	+
O=C(Nc1ccc(SCC(=O)N2CCCC2)nn1)C1CC1	i	i
COC(=O)c1ccc(NC(=O)c2nnn(-c3ccc(F)cc3)c2C)cc1	i	i
SMILES	GIRK2 act	GluA2 TARP mod
Cc1ccnc(C(=O)Nc2ccncc2)n1	i	+
COc1ccccc1-c1nc(COC(=O)c2nnn(-c3ccc(C)cc3)c2C)c(C)o1	/	i
Cc1cccc(Cn2c(C3CC(=O)N(C(C)(C)C)C3)nc3ccccc32)c1 (centres undefined)	/	+
COc1ccc2c(=O)c(-c3ccccc3OC)coc2c1	i	+
Cn1c(=O)c2c(nc3n2CC(c2ccc(F)cc2)=NN3CCN2CCOCC2)n(C)c1=O	i	+
COc1ccc(C2(CNS(=O)(=O)c3c(C)n[nH]c3C)CCCC2)cc1	i	+
CCC1CCCCN1C(=O)c1cc2c(=O)n3cc(C)ccc3nc2n1Cc1ccccc1 (centres undefined)	/	i
CN(C)C(CNC(=O)C1(c2ccccc2)CCOCC1)c1ccsc1 (centres undefined)	i	i
COc1ccc(-c2ccc(=O)n(CCNS(=O)(=O)c3c(C)cc(C)cc3C)n2)cc1	/	i
O=C(c1ccc2cc[nH]c2c1)N1CC(c2nc(-c3cccc(C(F)(F)F)c3)no2)C1	i	/
CCOCCn1c(-n2nc(C)cc2C)nc2c1c(=O)n(Cc1ccc(F)cc1)c(=O)n2C	i	i
Cc1ccc(S(=O)(=O)NCCn2nc(C)c(Cl)c2C)cc1C	i	+
COc1cc(NC(=O)c2sccc2N(C)S(=O)(=O)c2ccccc2)cc(OC)c1OC	i	i
COc1cccc(C(CNC(=O)Nc2ccccc2)N2CCOCC2)c1 (centres undefined)	i	i
O=C(Nc1nc2ccc([N+](=O)[O-])cc2s1)c1ccc(=O)n(Cc2c(F)cccc2Cl)c1	i	+
COc1cccc2sc(N(Cc3ccccn3)C(=O)c3cc(C)nn3C)nc12	i	i
COc1ccc(-c2nnc3ccc(OCCNC(=O)c4cccs4)nn23)cc1OC	i	i
O=C(Cn1cc(-c2nnc(-c3ccccc3)o2)c2ccccc21)NC1CCCC1	i	i
Cc1noc(C2CN(S(=O)(=O)c3cccs3)C2)n1	i	i
O=C(NCc1n[nH]c(=O)c2ccccc12)C1(c2cccs2)CCCC1	i	i
Cc1noc(C)c1CN1CCN(S(=O)(=O)c2ccccc2)CC1	i	i
O=C(Nc1ccc2cn[nH]c2c1)c1ccc2nc[nH]c2c1	i	i
CCOC(=O)C(=O)Nc1cc2c3c(c1)C(C)C(=O)N3CCC2 (centres undefined)	i	i
O=C(NCC1CCN(C(=O)c2cc3ccccc3o2)CC1)c1cc(-c2ccccc2)on1	i	+
CCOc1ccc(S(=O)(=O)NCCOc2ccc(-c3ccccc3)nn2)cc1	i	+
SMILES	GIRK2 act	GluA2 TARP mod
CCOc1ccc(NC(=O)CSc2nc(=O)n(CCO)c3c2CCCC3)cc1	i	+
CCOc1ccccc1-c1nc(COC(=O)c2nnn(-c3ccc(Br)cc3)c2C)c(C)o1	/	i
OC(COc1ccc(C23CC4CC(CC(C4)C2)C3)cc1)CN1CCCCC1 (centres undefined)	/	i
O=S(=O)(NCC(O)c1ccsc1)c1ccc(F)c(Cl)c1 (centres undefined)	i	i
COc1ccc(CNC(=O)C(=O)NCCC2CCCCN2S(=O)(=O)c2ccccc2)cc1 (centres undefined)	/	i
O=C(NCc1cccc2ccccc12)N(Cc1ccccn1)Cc1ccco1	i	/
COc1ccc(-c2ccc(N3CCN(C(=O)c4ccccc4Cl)CC3)nn2)cc1	i	i
CC(=O)Nc1ccc(NC(=O)C(=O)NCCN2CCOCC2)cc1	i	i
COCCn1c(N)c(-c2nc3ccccc3n2C)c2nc3ccccc3nc21	i	+
COc1ccc(S(=O)(=O)N2CCN(c3ccc4nnc(-c5ccco5)n4n3)CC2)cc1	i	+
O=C(Cc1ccccc1Cl)NCCN1CCC(c2cccs2)CC1	i	i
O=C(Nc1ccc2c(c1)CN(C(=O)c1ccco1)CC2)c1ccc2nsnc2c1	i	+
CCN1CCN(c2nc3c(c(=O)n(C)c(=O)n3C)n2CCCOc2ccccc2)CC1	/	+
COC(=O)Cn1c(=O)c2c(nc3n(-c4ccc(OC)cc4)c(-c4ccccc4)cn23)n(C)c1=O	/	i
Cc1cccc(CS(=O)(=O)NCC(c2cccn2C)N(C)C)c1 (centres undefined)	i	i
O=C(/C=C/c1ccc2c(c1)OCO2)N1CCC(Cn2cccn2)CC1	i	i
CCCOc1cn(-c2ccc(F)cc2)nc1C(=O)NCCc1ccccc1	i	i
O=C(CN(Cc1ccc(Cl)cc1)S(=O)(=O)c1cccnc1)N1CCc2ccccc21	i	i
